According to PubChem BioAssay (NCI):
This is part of a sample that, as a whole, favours compounds with a hit. Of some 79,000 tested, about 15% had one in any assay. Active and inactive are the calls of the source. Cut-off read from the data, not from the text of the source: active = growth inhibition above about 70%; inactive = the rest.

Assays:
[1] = NCI Yeast Anticancer Drug Screen. Data for the rad52 strain (AID 147);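 note: 0% = growth of vehicle-treated control cultures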; settings: S. cerevisiae rad52 mutant growth inhibition, hits give high values
Method in brief: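 Yeast strain carrying a DNA damage repair alteration was exposed to test compounds. Growth inhibition was measured relative to vehicle-treated controls.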

[2] = NCI Yeast Anticancer Drug Screen. Data for the wt1 strain (AID 149);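 note: 0% = growth of vehicle-treated wt1 cultures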; settings: S. cerevisiae wt1 strain (SPY 50644) growth inhibition, hits give high values
Method in brief: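 Growth inhibition read against vehicle controls after compound exposure of the wt1 yeast strain.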

[3] = NCI Yeast Anticancer Drug Screen. Data for the rad50EPP+ strain (AID 151);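 note: 0% = growth of vehicle-treated control cultures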; settings: S. cerevisiae rad50 mutant strain, hits give high values
Method in brief: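 Yeast strain carrying rad50 alteration (rad50EPP+) exposed to compounds; growth inhibition measured relative to vehicle-treated controls.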

[4] = NCI Yeast Anticancer Drug Screen. Data for the mgt1 strain (AID 153); settings: S. cerevisiae mgt1 mutant growth inhibition, hits give high values
Method in brief: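 Yeast mgt1 strain (DNA repair/cell-cycle alteration panel) exposed to compounds; growth inhibition measured relative to vehicle-treated controls.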

[5] = NCI Yeast Anticancer Drug Screen. Data for the rad50 strain (AID 155);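 note: 0% = growth of vehicle-only cultures of the same strain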; settings: S. cerevisiae rad50 strain growth inhibition, hits give high values
Method in brief: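 Readout: growth inhibition relative to vehicle-treated cultures. Compound exposure was carried out in a genetically defined yeast strain deficient in DNA damage repair.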

[6] = NCI Yeast Anticancer Drug Screen. Data for the mec2-1 strain (AID 157); settings: S. cerevisiae mec2-1 strain, hits give high values
Method in brief: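 mec2-1 yeast strain, carrying an alteration in DNA damage repair or cell cycle control, was exposed to compounds; growth inhibition was measured relative to vehicle-treated controls.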

[7] = NCI Yeast Anticancer Drug Screen. Data for the rad14 strain (AID 159);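 note: 0% = growth of vehicle-treated control cultures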; settings: S. cerevisiae rad14 strain growth inhibition, hits give high values
Method in brief: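 Growth inhibition vs vehicle controls; genetically altered yeast strain (DNA damage repair defect) treated with test compounds.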

[8] = NCI Yeast Anticancer Drug Screen. Data for the sgs1 mgt1 strain (AID 161);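 note: 0% = growth of cultures given vehicle only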; settings: S. cerevisiae sgs1 mgt1 strain, hits give high values
Method in brief: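 Compounds are added to genetically altered yeast, and growth is compared with cultures given vehicle alone to give percent inhibition.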

[9] = NCI Yeast Anticancer Drug Screen. Data for the CLN2oe strain (AID 163);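 note: 0% = growth of vehicle-only control cultures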; settings: S. cerevisiae CLN2oe strain, hits give high values
Method in brief: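 Yeast cells carrying a defined cell-cycle control alteration were exposed to test compounds. Growth inhibition was scored against vehicle-treated control cultures.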

[10] = NCI Yeast Anticancer Drug Screen. Data for the cln2 rad14 strain (AID 165);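 note: 0% = growth equal to vehicle treated cultures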; settings: S. cerevisiae cln2 rad14 strain, hits give high values
Method in brief: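 Yeast carrying cln2 and rad14 alterations (cell cycle control and DNA damage repair) were exposed to compounds. Growth inhibition was measured against vehicle-treated controls.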

[11] = NCI Yeast Anticancer Drug Screen. Data for the bub3 strain (AID 167); settings: S. cerevisiae bub3 mutant strain, hits give high values
Method in brief: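 Readout: yeast growth inhibition, expressed relative to vehicle-only wells. The test organism is a mutant strain from a panel with lesions in DNA repair or checkpoint genes.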

[12] = NCI Yeast Anticancer Drug Screen. Data for the wt2 strain (AID 169);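 note: 0% = growth of vehicle-treated yeast cultures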; settings: S. cerevisiae wt2 strain growth inhibition, hits give high values
Method in brief: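 Yeast cells were exposed to test compounds, and growth inhibition was measured relative to vehicle-treated controls.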

[13] = NCI Yeast Anticancer Drug Screen. Data for the sgs1 strain (AID 173);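 note: 0% = growth of vehicle-only control cultures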; settings: S. cerevisiae sgs1 mutant, hits give high values
Method in brief: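 Yeast mutant strains carrying defined defects in DNA damage repair or cell cycle control were exposed to test compounds. Growth inhibition was scored against vehicle-treated controls.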

[14] = NCI Yeast Anticancer Drug Screen. Data for the mlh1 rad18 strain (AID 175); settings: S. cerevisiae mlh1 rad18 strain growth inhibition, hits give high values
Method in brief: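 Growth inhibition of the yeast strain was measured after compound exposure and expressed relative to vehicle-treated controls. The strain carries defined defects in DNA damage repair.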

[15] = NCI Yeast Anticancer Drug Screen. Data for the rad18 strain (AID 177); settings: S. cerevisiae rad18 mutant growth inhibition, hits give high values
Method in brief: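 Yeast carrying a defined DNA damage repair alteration were exposed to compounds. Growth inhibition was expressed relative to vehicle-treated controls.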

[16] = NCI Yeast Anticancer Drug Screen. Data for the mlh1 strain (AID 171);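 note: 0% = growth of vehicle-treated control cultures of the same strain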; settings: S. cerevisiae mlh1 strain growth inhibition, hits give high values
Method in brief: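 Yeast carrying a defined genetic alteration in DNA damage repair or cell cycle control were exposed to test compounds. Growth inhibition was measured relative to vehicle-treated controls.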

[17] = at 5.0 µM (retest, dose inferred, filed as 0.5)
[18] = at 50.0 µM (retest, dose inferred, filed as 5.0)

Measured: growth inhibition

O=CC1(F)CC1(c1ccccc1)c1ccccc1 (stereo unspecified)
inactive: [1]; at 1.2 µM -2% | [1]; at 3.7 µM -4% | [1]; at 11.0 µM -2% | [1]; at 33.0 µM 1% | [2]; at 1.2 µM -1% | [2]; at 3.7 µM -1% | [2]; at 11.0 µM -4% | [2]; at 33.0 µM -1% | [3]; at 1.2 µM -1% | [3]; at 3.7 µM 0% | [3]; at 11.0 µM 5% | [3]; at 33.0 µM 10% | [3]; at 100.0 µM 17% | [4]; at 1.2 µM -2% | [4]; at 3.7 µM -7% | [4]; at 11.0 µM -2% | [4]; at 33.0 µM 0% | [5]; at 1.2 µM 0% | [5]; at 3.7 µM -46% | [5]; [17] -3% | [5]; at 11.0 µM 18% | [5]; at 33.0 µM 5% | [5]; [18] 17% | [5]; at 50.0 µM 27.8% | [6]; at 1.2 µM -3% | [6]; at 3.7 µM -3% | [6]; [17] 6% | [6]; at 11.0 µM -2% | [6]; at 33.0 µM 4% | [6]; [18] 21% | [6]; at 50.0 µM 21% | [7]; at 1.2 µM 0% | [7]; at 3.7 µM 1% | [7]; at 11.0 µM 2% | [7]; at 33.0 µM 7% | [8]; [17] -2% | [8]; [18] 53% | [8]; at 50.0 µM 55.6% | [9]; at 1.2 µM -2% | [9]; at 3.7 µM 1% | [9]; at 11.0 µM 2% | [9]; at 33.0 µM 1% | [9]; at 100.0 µM 25% | [10]; [17] -1% | [10]; [18] 2% | [10]; at 50.0 µM 23.8% | [11]; at 1.2 µM -2% | [11]; at 3.7 µM -4% | [11]; [17] -3% | [11]; at 11.0 µM -6% | [11]; at 33.0 µM -4% | [11]; [18] 11% | [11]; at 50.0 µM 5.65% | [12]; at 1.2 µM -1% | [12]; at 3.7 µM 6% | [12]; at 11.0 µM -2% | [12]; at 33.0 µM 2% | [13]; at 1.2 µM -2% | [13]; at 3.7 µM -1% | [13]; at 11.0 µM 3% | [13]; at 33.0 µM 22% | [14]; [17] -1% | [14]; [18] 14% | [14]; at 50.0 µM 14.2% | [15]; at 1.2 µM -6% | [15]; at 3.7 µM 2% | [15]; at 11.0 µM 3% | [15]; at 33.0 µM 13%
active: [1]; at 100.0 µM 81% | [2]; at 100.0 µM 73% | [4]; at 100.0 µM 87% | [5]; at 100.0 µM 94% | [6]; at 100.0 µM 87% | [7]; at 100.0 µM 80% | [11]; at 100.0 µM 89% | [12]; at 100.0 µM 98% | [13]; at 100.0 µM 98% | [15]; at 100.0 µM 94%

Nc1ccc(N=Nc2ccc(-c3ccc(O)cc3)cc2)c2ccc(S(=O)(=O)O)cc12
inactive: [1]; at 1.2 µM -3% | [1]; at 3.7 µM 2% | [1]; at 11.0 µM 17% | [1]; at 33.0 µM 39% | [1]; at 100.0 µM 54% | [2]; at 1.2 µM 0% | [2]; at 3.7 µM 1% | [2]; at 11.0 µM 6% | [2]; at 33.0 µM 10% | [2]; at 100.0 µM 15% | [3]; at 1.2 µM 7% | [3]; at 3.7 µM 25% | [3]; at 11.0 µM 67% | [4]; at 1.2 µM 1% | [4]; at 3.7 µM 0% | [4]; at 11.0 µM 3% | [4]; at 33.0 µM 6% | [4]; at 100.0 µM 12% | [5]; at 1.2 µM 1% | [5]; at 3.7 µM 1% | [5]; [17] 8% | [5]; at 11.0 µM 17% | [5]; at 33.0 µM 25% | [5]; [18] 57% | [5]; at 100.0 µM 43% | [6]; at 1.2 µM 2% | [6]; at 3.7 µM 3% | [6]; [17] 15% | [6]; at 11.0 µM 8% | [6]; at 33.0 µM 14% | [6]; [18] 10% | [6]; at 50.0 µM 34.9% | [6]; at 100.0 µM 23% | [7]; at 1.2 µM -1% | [7]; at 3.7 µM -1% | [7]; at 11.0 µM 4% | [7]; at 33.0 µM 11% | [7]; at 100.0 µM 30% | [8]; [17] 1% | [8]; [18] 15% | [8]; at 50.0 µM 19.1% | [9]; at 1.2 µM 1% | [9]; at 3.7 µM 2% | [9]; at 11.0 µM 0% | [9]; at 33.0 µM -1% | [9]; at 100.0 µM -3% | [10]; [17] 45% | [10]; [18] 13% | [10]; at 50.0 µM 47.1% | [11]; at 1.2 µM -1% | [11]; at 3.7 µM -4% | [11]; [17] 9% | [11]; at 11.0 µM -2% | [11]; at 33.0 µM 15% | [11]; [18] 12% | [11]; at 50.0 µM 38.4% | [11]; at 100.0 µM -9% | [16]; at 1.2 µM 3% | [16]; at 3.7 µM 3% | [16]; at 11.0 µM 6% | [16]; at 33.0 µM -19% | [16]; at 100.0 µM 18% | [13]; at 1.2 µM 2% | [13]; at 3.7 µM 8% | [13]; at 11.0 µM 20% | [13]; at 33.0 µM 37% | [13]; at 100.0 µM 40% | [14]; [17] 5% | [14]; [18] 43% | [14]; at 50.0 µM 55.1% | [15]; at 1.2 µM -4% | [15]; at 3.7 µM 11% | [15]; at 11.0 µM 48% | [15]; at 33.0 µM 69%
active: [3]; at 33.0 µM 79% | [3]; at 100.0 µM 78% | [5]; at 50.0 µM 82.9% | [15]; at 100.0 µM 72%
